# The sample as a whole holds a higher share of hits than the screen did.
# Tg IFNy HTS: blocks Toxoplasma gondii growth in the presence of IFN-gamma; Toxoplasma gondii growth in IFN-gamma-treated host cells; active compounds read low; activity change, negative = inhibition, % (test concentration not listed); 69,000 tested, 3.8% active; AID 1259416; in the data active = activity change below about -70%, passing the limit was not always enough;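 also: host cells are HeLa cells infected with Toxoplasma gondii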
# * marks the source's active call; other numbers are inactive results; i = inactive.
SMILES,Tg IFNy HTS
N#Cc1c(NC(=O)C2CC(c3cccc(Br)c3)=NO2)sc2c1CCC2 (centres undefined),-20
CCc1ccc(-c2c(-c3ccccc3)ncn2CCCO)o1,-16
CCc1csc(CNC(=O)c2ccc(N3[C@H]4CCNC[C@@H]3CC4)nc2)n1,-2
CC(C)(C)OC(=O)N1CCC(c2nc(-c3ccc(Cl)s3)cs2)CC1,-7
CC[C@H]1CN(C(=O)C23CC4CC(C2)CC(n2cncn2)(C4)C3)CC[C@@]1(C)O,22
CCOc1ccsc1C(=O)N1CCC2OCCCC2(COC)C1 (centres undefined),-38
COC(=O)c1c(NCCc2c[nH]c3ccccc23)c2cc(Cl)ccc2[nH]c1=O,-115*
O=C1CCCc2nc3c(cc21)C(=O)CCC3,-8
CCS(=O)(=O)N1CCC2(CC1)CN(C(=O)Nc1c(C)noc1C)[C@H](CO)c1c2c2ccc(OC)cc2n1C,20
Cc1cc(Nc2ccc(NC(=O)c3ccc(Nc4ccnc5ccccc45)cc3)cc2)nc(N)n1,-78*
CCCCCC(=O)O[C@]1(C(C)=O)CCC2C3CCC4=CC(=O)CC[C@]4(C)C3CC[C@@]21C (some centres undefined),-81*
CCOc1ccccc1C(=O)NCCc1sc(-c2ccc(Cl)cc2)nc1C,-106*
Cc1cccc(C(=O)N2CC3CCC(C2)N3S(C)(=O)=O)c1,47
Clc1ccc(NCn2nnc3ccccc32)cc1,90
COc1ccc(C(=O)/C=C/c2ccc(OC(=O)c3cc(OC)c(OC)c(OC)c3)cc2)cc1,-25
Cc1nc(-c2cc(C(=O)CCN3CCOCC3)c3ccccn23)cn1C,-34
CC(C)Cn1cnc2nnc3ccc(C(=O)C4CC4)cc3c21,4
CC(C)(C)NC[C@H](O)COc1cccc2c1CCCC2=O,0
O=C1NCCCCC1N1CNC(=S)NC1 (centres undefined),61
CC(C)c1ccc(NC(=O)CSc2nccc(-c3csc(-c4ccccc4)n3)n2)cc1,-22
CCc1cccc(NC(=O)c2nc(Nc3ccc(C)cc3)c3ccccc3n2)c1,88
Cc1ccc(S(=O)(=O)N2CCn3cnc(COc4cccnc4)c3C2)cc1,0
Cc1nc(C(C)C)sc1C(=O)N1CCCN(C)C2(CCN(C)CC2)C1,0
O=C(Cn1c(Cc2ccccc2)nc2ccccc2c1=O)NCc1ccccc1,-26
O=C(Cn1c(=O)cc(-c2nc(C3CC3)no2)c2ccccc21)Nc1ccc2c(c1)OCCO2,-19
SMILES,Tg IFNy HTS
COCC(=O)N1CCN2CC(C(=O)O)CN(Cc3ccoc3)CC2C1 (centres undefined),-1
O=C(Nc1ncc([N+](=O)[O-])s1)c1cccs1,358
COc1cc(-c2c(-c3ccccc3)ncn2CCC2CCCN2C)ccc1O (centres undefined),-1
COCc1cnc2n1CCN(C(=O)c1cc3cc(Cl)ccc3o1)C2C (centres undefined),-34
CCOc1ccc2c(c1)C(c1ccc(F)cc1)=NNC(c1ccc(Cl)cc1)=N2,-34
COC(=O)c1sc(-c2cccs2)cc1NS(=O)(=O)c1ccsc1C(=O)OC,-85*
O=C(C[C@@H]1CC[C@H](NC(=O)C2CCOCC2)[C@@H](CO)O1)NCC1CCCCC1,-38
CC(=O)Nc1ccc(S(=O)(=O)N2CCC(Cc3cc(N)nc(C)n3)CC2)cc1,-3
Cc1cnn(Cc2nc(-c3ccc(NC(=O)c4ccc(C)c(F)c4)cc3)oc2C)c1,-13
COCCN1C2COCC1CN(Cc1cccc(F)c1)C2,5
Cc1noc(C)c1S(=O)(=O)N1CCN(c2ccccn2)CC1,-53
Cc1ccc(C)c(NC(=O)CCN2CCC(Oc3cccnc3)CC2)c1,-14
CC1CCCCN1C1CN(Cc2ccc(C(=O)Nc3cnn(C)c3)cc2)C1 (centres undefined),-1
OCCC1CN(C2CCN(Cc3ccccc3)CC2)CCN1Cc1ccccc1F (centres undefined),-32
COc1ccc([C@H]2CC=CC[C@@H](C)Oc3ccccc3C(=O)N(C)[C@H](Cc3ccccc3)C(=O)N2)c(OC)c1 (mixture of isomers),-79*
Cc1noc(C)c1C(=O)N1CCCC(c2nc3ccccc3c(=O)[nH]2)C1 (centres undefined),45
CCCCNC(=O)c1nc(Nc2cccc(C)c2)c2ccccc2n1,-57
CC(C)[C@H](C(=O)Nc1ccc(C(=O)NO)cc1)c1ccccc1,-83*
CCc1csc(Cn2ccnc2-c2nc[nH]c2C)n1,-39
COC(=O)Nc1cc(C)n(-c2ccccc2)n1,-44
CC[C@@H](C(=O)C(C)[C@@H](O)[C@H](C)CCc1ccc(C)c(O)c1C(=O)O)C1OC(CC)(C2CC[C@](O)(CC)[C@H](C)O2)C[C@@H]1C (some centres undefined),-74*
COC(=O)c1sccc1S(=O)(=O)Nc1ccc(C)cc1,11
C[C@H](CO)N1C[C@H](C)[C@@H](CN(C)C(=O)Cc2cccnc2)Oc2cc(C#Cc3ccccc3F)ccc2S1(=O)=O,-108*
CS(=O)(=O)c1ccc(-c2cc(N)nc3[nH]ccc23)cc1,4

# Compound activity deposited in PubChem by Broad Institute.
